According to paper PMC9838217, “Structure of SALL4 zinc finger domain reveals link between AT-rich DNA binding and Okihiro syndrome”:
Where a chain is given by its changes, count along the chain named.

Columns and labels:
Assay in all cases: HT-SELEX; high values mean tight binding
Settings in all cases: protein: recombinant; vector His6-GST; dsDNA, one strand shown
SALL4 ZFC4 WT (HT-SELEX) = biological target: T1, SALL4 ZFC4 WT (HT-SELEX) (Mus musculus, UniProt Q8BX22 870-940)
T1 sequence: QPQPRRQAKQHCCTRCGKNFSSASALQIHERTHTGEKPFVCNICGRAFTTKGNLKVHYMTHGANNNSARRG
Method in brief: (§1)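 Purified recombinant mouse SALL4 zinc finger cluster 4 (residues 870–940, 1 µg) was incubated with library DNA (1.5 µg first cycle, 200 ng later) in 100 µl of 10 mM Tris–HCl pH 7.5, 50 mM NaCl, poly(dI-dC) and DTT for 10 min at room temperature, with Ni2+ bead capture and reselection for up to 6 cycles in triplicate. MiSeq reads were scanned for 6-mers. Binding signal is each canonical k-mer's read fraction as fold change relative to the initial random library.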

[1] = biological target: T2, SALL4 ZFC4 R900W (HT-SELEX) (Mus musculus, UniProt Q8BX22 870-940, R900W)
T2 sequence: T1 sequence with R31W
Method in brief: as §1

[2] = biological target: T3, SALL4 ZFC4 G921D (HT-SELEX) (Mus musculus, UniProt Q8BX22 870-940, G921D)
T3 sequence: T1 sequence with G52D
Method in brief: as §1

| Sequence | binding signal (SALL4 ZFC4 WT (HT-SELEX)) [fold-change vs cycle 0] | binding signal [1] [fold-change vs cycle 0] | binding signal [2] [fold-change vs cycle 0] |
| --- | --- | --- | --- |
| ATATGC | 1.17 ± 0.106 | 1.07 ± 0.0294 | 1.13 ± 0.0399 |
| ATAGAC | 1.2 ± 0.024 | 1.29 ± 0.0416 | 1.3 ± 0.09 |
| GTACCA | 0.755 ± 0.0123 | 0.835 ± 0.0283 | 0.893 ± 0.0178 |
| TACTAA | 2.076 ± 0.0175 | 2.12 ± 0.0758 | 1.87 ± 0.135 |
| ACCTTG | 0.8287 ± 0.00258 | 0.986 ± 0.024 | 1 ± 0.0262 |
| CAAAGC | 0.565 ± 0.00649 | 0.654 ± 0.0334 | 0.761 ± 0.0246 |
| AATAAG | 2.35 ± 0.133 | 2.15 ± 0.175 | 1.86 ± 0.227 |
| AGTTCG | 0.647 ± 0.0383 | 0.741 ± 0.0101 | 0.828 ± 0.0183 |
| ACAAAT | 1.82 ± 0.0876 | 1.76 ± 0.0787 | 1.61 ± 0.106 |
| GCAGAA | 0.567 ± 0.022 | 0.629 ± 0.0163 | 0.688 ± 0.0217 |
| AGGCTA | 0.619 ± 0.0154 | 0.751 ± 0.013 | 0.829 ± 0.0213 |
| AGCAAA | 0.996 ± 0.0354 | 1.04 ± 0.0692 | 1.07 ± 0.0335 |
| AACTAT | 2.16 ± 0.123 | 1.96 ± 0.0882 | 1.76 ± 0.173 |
| AGCCAT | 0.592 ± 0.0288 | 0.664 ± 0.00758 | 0.778 ± 0.0611 |
| CTAGAA | 1.25 ± 0.0695 | 1.37 ± 0.0276 | 1.3 ± 0.11 |
| GATAAA | 2.01 ± 0.0629 | 1.92 ± 0.127 | 1.69 ± 0.118 |
| GTATCA | 1.39 ± 0.0637 | 1.4 ± 0.0395 | 1.38 ± 0.0408 |
| ACATTG | 1.17 ± 0.0218 | 1.29 ± 0.0215 | 1.28 ± 0.0251 |
| AAAGTT | 1.85 ± 0.124 | 1.9 ± 0.107 | 1.7 ± 0.189 |
| AGGACA | 0.769 ± 0.0198 | 0.906 ± 0.0391 | 0.947 ± 0.0205 |
| CTGAGA | 0.788 ± 0.03 | 0.922 ± 0.033 | 0.951 ± 0.0498 |

| Sequence | binding signal (SALL4 ZFC4 WT (HT-SELEX)) [fold-change vs cycle 0] | binding signal [1] [fold-change vs cycle 0] | binding signal [2] [fold-change vs cycle 0] |
| --- | --- | --- | --- |
| ACAAAG | 1.19 ± 0.0417 | 1.36 ± 0.0499 | 1.3 ± 0.0198 |
| ACCGGA | 0.381 ± 0.0137 | 0.447 ± 0.0161 | 0.56 ± 0.0517 |
| TAATGA | 2.15 ± 0.16 | 2.16 ± 0.14 | 1.9 ± 0.22 |
| AACAAT | 2.06 ± 0.132 | 1.95 ± 0.114 | 1.79 ± 0.145 |
| CAAACG | 0.563 ± 0.00697 | 0.704 ± 0.014 | 0.777 ± 0.055 |
| ATATCA | 2.74 ± 0.247 | 2.05 ± 0.0942 | 1.83 ± 0.136 |
| CCTCAC | 0.47 ± 0.0318 | 0.561 ± 0.0275 | 0.658 ± 0.0448 |
| AGCGTA | 0.55 ± 0.0304 | 0.623 ± 0.0245 | 0.723 ± 0.0232 |
| ATTGAC | 1.17 ± 0.0362 | 1.31 ± 0.032 | 1.3 ± 0.0284 |
| CTAATC | 1.38 ± 0.0603 | 1.55 ± 0.0541 | 1.43 ± 0.0842 |
| TGACAA | 1.16 ± 0.0336 | 1.29 ± 0.0235 | 1.26 ± 0.0515 |
| AACTCG | 0.7 ± 0.0308 | 0.798 ± 0.00905 | 0.871 ± 0.024 |
| ACACTG | 0.743 ± 0.0572 | 0.877 ± 0.0574 | 0.908 ± 0.0148 |
| CTCCTC | 0.611 ± 0.00845 | 0.705 ± 0.0481 | 0.774 ± 0.0379 |
| CACTGC | 0.334 ± 0.0238 | 0.388 ± 0.00394 | 0.511 ± 0.0704 |
| ATGTGA | 1.31 ± 0.0395 | 1.44 ± 0.0647 | 1.39 ± 0.0509 |
| ATTACA | 2.21 ± 0.144 | 2.06 ± 0.11 | 1.82 ± 0.177 |
| CGATAA | 1.17 ± 0.0894 | 1.19 ± 0.0909 | 1.15 ± 0.0473 |
| GCAACA | 0.54 ± 0.0464 | 0.629 ± 0.0238 | 0.72 ± 0.0281 |
| AGCTTG | 0.638 ± 0.0175 | 0.764 ± 0.0176 | 0.841 ± 0.049 |
